Data reported in PubChem BioAssay.
The source made the active and inactive calls. Unless noted, the rule behind the calls is not given here.

Tests used:
[1] = test system: Wnt5a (protein binding on small-molecule microarray); assay: Wnt5a binders on small-molecule microarray, primary screen, biophysical, 635/667 nm fluorescence (AID 1142); conditions: 635 nm fluorescence, higher = more signal;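 note: fluorescence read at 667 nm with signal to noise per printed feature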
[2] = cell viability in Huh7 cells, primary screen, cytotoxicity control for HCV replication inhibitor project, CellTiter-Glo luminescence, basal, 48 h (AID 1143); conditions: Huh7 HCV replicon, higher = more signal, called active from +8 up or from −8 down;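 note: Huh7 hepatoma cells carrying a hepatitis C replication reporter with no stimulus; test concentration not given here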
[3] = P. aeruginosa biofilm formation inhibitors, primary screen, PAO1 strain, BacTiter-Glo luminescence, LB-PBS (AID 1144); conditions: 12 h, higher = more signal
[4] = CREB reporter modulators without forskolin, primary screen, cell-based, PC12, CRE-LacZ reporter, unstimulated (AID 1145); conditions: no forskolin, luminescence, 4.5 h, higher = more signal, called active from +8 up or from −8 down
[5] = CREB reporter modulators under forskolin, primary screen, cell-based, PC12, CRE-LacZ reporter, forskolin-stimulated (AID 1146); conditions: luminescence, 4.5 h, higher = more signal, called active from +8 up or from −8 down;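 note: PC12 cells with 6xCRE LacZ reporter stimulated by forskolin 10 µM; beta-galactosidase reporter signal reflecting CREB driven transcription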
[6] = target: Streptavidin (Streptomyces avidinii) (UniProt P22629); assay: streptavidin binders on small-molecule microarray, primary screen, artefact control for SMM compound annotation, biophysical, 635/667 nm fluorescence (AID 1147); conditions: streptavidin binding, higher = more signal;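 note: signal reflects streptavidin binding to arrayed compounds as a control protein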
Chain of Streptavidin (Streptomyces avidinii) (P22629 whole entry, looked up): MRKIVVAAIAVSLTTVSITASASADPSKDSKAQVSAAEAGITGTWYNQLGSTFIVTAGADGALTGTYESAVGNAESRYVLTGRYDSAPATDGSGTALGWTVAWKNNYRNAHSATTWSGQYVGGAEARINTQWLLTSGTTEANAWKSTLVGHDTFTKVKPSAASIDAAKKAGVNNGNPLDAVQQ

[7] = small-molecule binders of probe aInhba, primary screen, biochemical, small-molecule microarray, 635/667 nm fluorescence (AID 1148); conditions: higher = more signal;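 note: score merges 667nm spot fluorescence with signal-to-noise for antibody binding to printed compounds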
Torsin-1A (Homo sapiens) [8] = target: Torsin-1A (Homo sapiens) (UniProt O14656); assay: torsin A binders from cell lysate, primary screen, small-molecule microarray, wild-type, 635/667 nm (AID 1149); conditions: COS7 hTOR1A-WT lysate, 635 nm fluorescence, higher = more signal
Chain of Torsin-1A (Homo sapiens) (O14656 whole entry, looked up): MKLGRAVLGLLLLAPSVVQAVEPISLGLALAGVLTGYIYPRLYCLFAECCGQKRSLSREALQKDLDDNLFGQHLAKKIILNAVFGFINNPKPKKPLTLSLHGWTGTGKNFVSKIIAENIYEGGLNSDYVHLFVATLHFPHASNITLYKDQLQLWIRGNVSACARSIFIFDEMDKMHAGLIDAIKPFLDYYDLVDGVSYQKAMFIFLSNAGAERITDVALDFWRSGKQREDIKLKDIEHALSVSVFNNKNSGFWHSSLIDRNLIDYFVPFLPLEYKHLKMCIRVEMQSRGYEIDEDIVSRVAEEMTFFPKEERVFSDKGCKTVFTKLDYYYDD

Torsin-1A (Homo sapiens) [9] = target: Torsin-1A (Homo sapiens) (UniProt O14656); assay: small-molecule binders of mutant TOR1A in lysate, primary screen, cell lysate, small-molecule microarray, COS7 lysate, 635/667 nm fluorescence (AID 1150); conditions: COS7 hTOR1A mutant lysate, 635 nm fluorescence, higher = more signal;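 note: score pools 667 nm emission and signal to noise measuring lysate protein binding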
[10] = test system: Sonic hedgehog protein (Shh); assay: small-molecule binders of Shh protein, primary screen, biochemical, small-molecule microarray, 635/667 nm fluorescence (AID 1151); conditions: small-molecule microarray binding, 635 nm fluorescence; higher = more signal;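 note: Shh protein binding to compounds spotted on small-molecule microarray slides; score combines spot fluorescence intensity with signal-to-noise across triplicate slides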

| Compound | composite z-score [1] | z-score [2] | z-score [3] | z-score [4] | z-score [5] | composite z-score [6] | composite z-score [7] | composite z-score (Torsin-1A (Homo sapiens) [8]) | composite z-score (Torsin-1A (Homo sapiens) [9]) | composite z-score [10] |
| --- | --- | --- | --- | --- | --- | --- | --- | --- | --- | --- |
| CC(C)CN1CCc2nc(-c3ccccc3)c3c(c2CC1)CO[C@@H](C)C3 | 0.134 | -0.388 (inactive) | -0.705 (inactive) | 0.738 (inactive) | -1.26 (inactive) | -0.2 | 0.255 | 0.531 | 0.954 | 1.53 |
| O=C(NN=C1C[C@@H](O)[C@@H](O)[C@@H]2[C@@H]3C(=O)N(c4cccc(Oc5ccccc5)c4)C(=O)[C@@H]3CC[C@H]12)OCc1ccccc1 | -0.132 | -1.24 (inactive) | 1.3 (inactive) | -0.0199 (inactive) | 0.0693 (inactive) | 1.68 | -0.128 | 0.0142 | -0.104 | -0.689 |
| CO[C@H]1O[C@H](CO)[C@@H](OC(=O)Nc2ccc3c(c2)OCO3)[C@H](OC(=O)Nc2ccccc2-c2ccccc2)[C@@H]1OC(=O)Nc1ccccc1-c1ccccc1 | 0.492 | -3.03 (inactive) | -0.176 (inactive) | 0.54 (inactive) | -0.528 (inactive) | 1.08 | 0.124 | 0.957 | 1.17 | 0.672 |
| Cc1ccc(S(=O)(=O)N[C@@H]2COC(=O)[C@H](C)COC(=O)CC=C[C@H]2C)cc1 | 0.0114 | 0.405 (inactive) | 0.317 (inactive) | 0.0676 (inactive) | -0.262 (inactive) | 0.134 | -0.224 | 1.06 | 0.615 | 1.91 |
| O=C1CCCC2OC12C(O)CCc1ccccc1 (stereo not given) | 0.154 | 0.564 (inactive) | 0.357 (inactive) | 1.18 (inactive) | 0.0396 (inactive) | 0.035 | -0.214 | 0.0994 | -0.0582 | 0.174 |
| CN1C(=O)C2C=CC(C(O)c3ccc(I)cc3)N(NC(=O)OC(C)(C)C)C2C1=O (stereo not given) | 0.0527 | 0.6 (inactive) | 0.155 (inactive) | -0.515 (inactive) | 0.699 (inactive) | 0.323 | 0.274 | -0.042 | 0.447 | -0.436 |
| CCOC(=O)NN=C1C[C@@H](O)[C@@H](O)[C@@H]2[C@@H]3C(=O)N(C[C@@H]4CCCO4)C(=O)[C@@H]3CC[C@@H]12 | -0.0127 | 0.0688 (inactive) | 0.139 (inactive) | -0.658 (inactive) | 0.75 (inactive) | 0.293 | -0.0933 | 0.298 | 0.76 | 0.111 |
| Cn1cccc1C(O)C1C=CC2C(=O)NC(=O)C2N1Nc1ccccn1 (stereo not given) | 0.0956 | -3.04 (inactive) | 0.465 (inactive) | -0.326 (inactive) | 0.583 (inactive) | 0.126 | -0.231 | 0.3 | 0.197 | 0.64 |
| C=C(/C(=C/C[C@H](OC(=O)c1ccncc1)c1ccc(OCCO)cc1)c1cnc2ccccc2c1)C(C)C | 1.32 | -2.02 (inactive) | -0.295 (inactive) | 6.42 (inactive) | -0.429 (inactive) | 1.3 | 0.0471 | 1.12 | 0.551 | 2.16 |
| CCCCCN1CC=CC23O[C@@H]4C=CCOC(=O)[C@@H]4[C@H]2C(=O)N(C(CO)C(C)C)[C@@H]3C1=O (stereo not given in full) | -0.389 | -0.524 (inactive) | 0.921 (inactive) | -0.757 (inactive) | 0.371 (inactive) | -0.263 | 0.0013 | -1.34 | -1.38 | 0.298 |
| O=C(CS)NCCCCCNC(=O)[C@H]1C[C@H]2C(=O)N3CCC[C@H]3C(=O)N2[C@H]1c1cccc(OCCO)c1 | 0.76 | 0.0319 (inactive) | 0.162 (inactive) | -0.126 (inactive) | 0.899 (inactive) | 0.0654 | -0.016 | 0.581 | 0.751 | 1.99 |
| O=C1[C@H]2[C@H]3[C@H](O)[C@H](O)CC(=NOCc4ccccc4)[C@@H]3CC[C@H]2C(=O)N1Cc1ccccc1 | -0.0408 | 0.0627 (inactive) | 0.76 (inactive) | 0.155 (inactive) | 0.663 (inactive) | 0.336 | -0.128 | -0.0549 | 0.282 | 0.84 |
| O=C1O[C@@H](c2ccccc2)[C@@H](c2ccccc2)N2[C@@H](c3ccccc3OCCO)[C@]3(C(=O)Nc4ccc(C#CCCO)cc43)[C@@H](C(=O)O)[C@H]12 | 0.44 | -5.04 (inactive) | -0.923 (inactive) | -0.465 (inactive) | 1.6 (inactive) | 0.618 | 1.43 | 0.536 | 0.925 | 0.517 |
| CC(C)=CCCC(C)=CCON=C1C[C@@H](O)[C@@H](O)[C@@H]2[C@@H]3C(=O)N(C[C@@H]4CCCO4)C(=O)[C@@H]3CC[C@@H]12 | 0.311 | -0.678 (inactive) | 0.518 (inactive) | -0.659 (inactive) | -0.227 (inactive) | -0.0996 | -0.0933 | 2.06 | 2.01 | 1.73 |
| COc1ccc([Si](C)(C)[C@@H]2[C@@H](CCO)O[C@]3(C(=O)N(Cc4ccc(NC(C)=O)cc4)c4ccccc43)[C@H]2C)cc1 | 0.913 | -8.01 (active) | 0.525 (inactive) | 3.57 (inactive) | -2.33 (inactive) | 0.627 | 0.16 | 0.412 | 1.21 | 1.35 |
| O=C1[C@H]2[C@H]3[C@H](O)[C@H](O)CC(=NOCc4ccccc4)[C@@H]3CC[C@H]2C(=O)N1C1CCCCC1 | 0.0062 | -0.48 (inactive) | 0.774 (inactive) | 0.519 (inactive) | 0.182 (inactive) | -0.0498 | -0.533 | -0.0289 | -0.47 | -0.317 |
| O=C1C[C@@H](O)[C@@H](O)[C@@H]2[C@@H]3C(=O)N(C4CCCCC4)C(=O)[C@@H]3CC[C@H]12 | 0.0832 | 0.406 (inactive) | -0.653 (inactive) | -0.0258 (inactive) | -0.444 (inactive) | 0.0447 | -0.128 | 0.296 | 0.585 | -0.0419 |
| O=C1[C@H]2[C@H]3[C@H](O)[C@H](O)CC(=NOC[C@@H](O)COCc4ccco4)[C@@H]3CC[C@H]2C(=O)N1c1ccc(F)cc1F | 0.0016 | -1.7 (inactive) | 1.85 (inactive) | -0.475 (inactive) | -0.0097 (inactive) | -0.195 | -0.231 | 1.13 | 0.516 | 0.749 |
| O=C1[C@H]2[C@H]3[C@H](O)[C@H](O)CC(=NOCc4ccccc4)[C@H]3CC[C@H]2C(=O)N1c1cccc(Oc2ccccc2)c1 | 0.242 | -2.26 (inactive) | 0.768 (inactive) | -0.384 (inactive) | -0.271 (inactive) | 0.293 | 0.0108 | 0.294 | 0.363 | 1.24 |
| CO[C@@H]1COC(=O)CC=C[C@@H](C)COC(=O)[C@H](COCc2ccccc2)NC(=O)CC=C[C@H]1C | -0.146 | 0.185 (inactive) | 0.324 (inactive) | 0.605 (inactive) | -0.201 (inactive) | -0.214 | -0.128 | 2.33 | 2.51 | 1.77 |
| CCN(CC)c1ccc(N2CC=CC34O[C@@H]5/C=C\CCC(C)OC(=O)C5[C@H]3C(=O)N(CCCO)[C@@H]4C2=O)cc1 (stereo not given in full) | 0.0023 | -0.682 (inactive) | 3.06 (inactive) | 0.0564 (inactive) | -0.102 (inactive) | -0.946 | -0.211 | 1.23 | 2.02 | -0.403 |
| COc1ccc([Si](C)(C)[C@@H]2[C@@H](CC(=O)N3CCC[C@H]3CO)O[C@]3(C(=O)N(Cc4cccc(N5CCC5=O)c4)c4ccccc43)[C@H]2C)cc1 | -0.071 | -3.38 (inactive) | -1.54 (inactive) | 0.772 (inactive) | -0.662 (inactive) | 1.56 | 0.3 | 0.511 | 0.413 | 2 |
| CC(C)CON=C1C[C@@H](O)[C@@H](O)[C@@H]2[C@@H]3C(=O)N([C@@H](C)c4ccccc4)C(=O)[C@@H]3CC[C@H]12 | 0.257 | -0.544 (inactive) | 1.98 (inactive) | -0.383 (inactive) | -0.0095 (inactive) | 0.528 | 0.168 | 0.466 | 0.477 | 1.58 |
| COCCOC(=O)N1C(=O)[C@@]2(c3cc(C#CC4(O)CCCCCC4)ccc31)[C@H](C(=O)N1CCN(c3ncccn3)CC1)[C@H]1C(=O)O[C@H](c3ccccc3)[C@H](c3ccccc3)N1[C@@H]2c1ccc(OCCO)cc1 | 0.495 | -3.05 (inactive) | 0.905 (inactive) | -0.878 (inactive) | -0.249 (inactive) | 0.436 | 0.303 | 0.227 | 0.425 | 1.17 |
| C=CC[C@@H]1C=C[C@H](ON=Cc2ccc(C(=O)N3[C@H](c4ccc(C)cc4)[C@@H](C)CC[C@H]3C(=O)OC)cc2)[C@@H](CO)O1 | 0.14 | -1.33 (inactive) | 0.694 (inactive) | 3.89 (inactive) | 0.062 (inactive) | -0.161 | -0.0791 | -0.0434 | 0.0034 | 0.68 |
| CC(C)[C@H](NC(=O)OC(C)(C)C)[C@@H](O)CC(=O)OC(C)(C)C | -0.417 | -0.49 (inactive) | -0.896 (inactive) | 0.293 (inactive) | 0.337 (inactive) | -0.14 | -0.152 | -0.781 | -0.448 | -0.463 |
| COCCOC(=O)N1C(=O)[C@@]2(c3cc(C#CCNC(N)=O)ccc31)[C@H](c1ccc(O)cc1)N1[C@H](c3ccccc3)[C@H](c3ccccc3)OC(=O)[C@H]1[C@@H]2C(=O)N1CCCCCCC1 | 0.272 | -0.446 (inactive) | -0.945 (inactive) | -1.57 (inactive) | 0.357 (inactive) | 0.445 | -0.186 | 0.4 | 0.527 | 1.65 |
| CCOC(=O)[C@H](Cc1ccccc1)NC(=O)CCC1CC(OC(=O)NCc2ccc3c(c2)OCO3)CC2(CCCC(COC(=O)NCc3ccccc3)O2)O1 (stereo not given in full) | 0.0594 | -0.256 (inactive) | -0.971 (inactive) | -0.155 (inactive) | 0.807 (inactive) | 1.13 | -0.168 | 0.0156 | 0.28 | 0.944 |
| CO[C@@H]1COC(=O)CCC[C@@H](C)[C@H](OC)COC(=O)[C@H](Cc2ccccc2)NC(=O)CC=C[C@H]1C | -0.706 | -1.08 (inactive) | -0.894 (inactive) | 0.0897 (inactive) | 1.18 (inactive) | -0.431 | -0.159 | 1.34 | -0.0271 | 1.99 |
